In PubChem BioAssay (EPA / NIEHS):
Activity calls are given as the source filed them. Rule for the calls: active = hit-call score of the fitted dose curve at least 0.9, where 1 is the maximum; inactive = score below 0.9.

What was measured:
[1] = ATG_CRE_CIS: Attagene CIS-FACTORIAL HepG2 Assay for human cAMP Responsive Element (CRE) binding protein 3 (AID 2282926); details: HepG2 CRE cis-reporter, Attagene multiplexed mRNA; actives raise or lower the signal
In short: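 Readout: fluorescently labelled reporter transcripts resolved by capillary electrophoresis after RT-PCR, taken 24 h post-dosing in transfected HepG2. Endogenous transcription factor activity drives each cis-element reporter; gain or loss of signal fitted relative to DMSO control.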

[2] = target: CCAAT/enhancer-binding protein beta (Homo sapiens) (UniProt P17676); experiment: ATG_C_EBP_CIS: Attagene CIS-FACTORIAL HepG2 Assay for human CCAAT/Enhancer Binding Protein (C/EBP) beta (AID 2282927); details: HepG2 Attagene cis-factorial transcription factor reporter; actives raise or lower the signal
In short: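 Chemical-treated HepG2 cells (24 h) bearing cis-regulated reporter constructs were processed for total RNA, then reverse transcription, PCR amplification, fluorescent primer extension and fragment analysis; gain- and loss-of-signal were fitted against DMSO.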

[3] = ATG_CMV_CIS: Attagene CIS-FACTORIAL HepG2 Assay for human CMV (Internal Marker) (AID 2282928); details: HepG2 CMV promoter reporter, transcription factor profiling; actives raise or lower the signal;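 note: endpoint acts as a background internal control marker rather than a target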
In short: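 24 h chemical treatment, HepG2 with transient multi-reporter transfection; RNA → oligo(dT) RT → PCR → 6-FAM extension → HpaI digest → CE fluorescence. Bidirectional fit, DMSO negative control.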

[4] = ATG_DR4_LXR_CIS: Attagene CIS-FACTORIAL HepG2 Assay for human Liver X Receptor (LXR), DR4 submotif (AID 2282929); details: HepG2 Attagene DR4 cis-reporter, mRNA transcription; actives raise or lower the signal
In short: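 DR4 cis-reporter in HepG2, 24 h exposure. Detection: RT-PCR, 6-FAM labelling, CE fragment analysis. Endpoint fitted bidirectionally, DMSO = baseline.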

[5] = target: Aryl hydrocarbon receptor (Homo sapiens) (UniProt P35869); experiment: ATG_Ahr_CIS: Attagene CIS-FACTORIAL HepG2 Assay for human Aryl Hydrocarbon Receptor (Ahr) (AID 2282930); details: HepG2 AhR cis-factorial reporter transcription; actives raise or lower the signal
In short: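 Following 24 h of chemical dosing, transfected HepG2 liver cells with cis-driven reporter units were lysed for RNA; reporter mRNA was quantified via RT-PCR and capillary electrophoresis, and responses fitted bidirectionally from DMSO.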

[6] = ATG_AP_2_CIS: Attagene CIS-FACTORIAL HepG2 Assay for human Activator Protein 2 (AP-2) (AID 2282932); details: HepG2 AP-2 cis-reporter, Attagene transcription factor profiling; actives raise or lower the signal
In short: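 Cells (HepG2) transfected with promoter-driven reporter constructs, treated 24 h. Total RNA reverse-transcribed, reporter cDNA PCR-amplified, FAM-labelled by primer extension, digested, resolved by capillary electrophoresis. Activity fitted both directions versus DMSO.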

[7] = ATG_BRE_CIS: Attagene CIS-FACTORIAL HepG2 Assay for human Bone Morphogenetic Protein (BMP) Response Element (BRE) (AID 2282933); details: HepG2 BMP response element reporter, Attagene transcription factor profiling; actives raise or lower the signal
In short: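 Endogenous transcription factor activity at a BMP response element was monitored in transfected HepG2 cells 24 h after dosing. Fluorescent RT-PCR products were resolved by capillary electrophoresis, and activity was fitted in both directions versus DMSO.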

[8] = target: Transcription factor E2F1 (Homo sapiens) (UniProt Q01094); experiment: ATG_E2F_CIS: Attagene CIS-FACTORIAL HepG2 Assay for human E2F Transcription Factor 1 (AID 2282935); details: HepG2 Attagene cis-reporter, E2F reporter RNA transcripts; actives raise or lower the signal
In short: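 First, HepG2 cells were transfected with reporter transcription units. Next, they were dosed for 24 h. Then RNA was isolated, converted to cDNA, PCR-amplified, FAM-labeled, HpaI-digested and analyzed by capillary electrophoresis.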

[9] = ATG_E_Box_CIS: Attagene CIS-FACTORIAL HepG2 Assay for human Enhancer Box (E-box) (AID 2282936); details: HepG2 E-box cis-reporter transcription, actives raise or lower the signal
In short: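 Endogenous transcription factor activity was sensed in human HepG2 liver cells through transfected cis-promoter reporter units. After 24 h of dosing, total RNA was reverse-transcribed and reporter cDNA resolved by capillary electrophoresis.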

[10] = ATG_M_61_CIS: Attagene CIS-FACTORIAL HepG2 Assay for M61 Transcription Factor (Internal Marker) (AID 2282937); details: HepG2 Attagene CIS-FACTORIAL M61 internal marker reporter; actives raise or lower the signal
In short: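 Background-control endpoint: HepG2 cells with cis-regulated reporter constructs, 24 h exposure, reporter mRNA detected via fluorescent primer extension and capillary electrophoresis; values from bidirectional fitting with DMSO baseline.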

[11] = ATG_EGR_CIS: Attagene CIS-FACTORIAL HepG2 Assay for human Early Growth Response 1 (EGR1) (AID 2282938); details: HepG2 Attagene CIS-FACTORIAL EGR reporter mRNA; actives raise or lower the signal
In short: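 Endpoint derived by bidirectional fitting versus DMSO vehicle. Method: cis-promoter reporter units transfected into HepG2, 24 h dosing, RNA isolation, RT-PCR with 6-FAM primer extension and HpaI digestion, then capillary electrophoresis fluorescence detection.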

[12] = ATG_M_19_CIS: Attagene CIS-FACTORIAL HepG2 Assay for M19 Transcription Factor (Internal Marker) (AID 2282939); details: HepG2 Attagene CIS-FACTORIAL M19 internal marker reporter; actives raise or lower the signal
In short: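 Background-control endpoint from a multiplexed HepG2 reporter panel. Cells carrying cis-regulated reporter constructs are treated 24 h, then reporter transcripts are amplified, fluorescently labelled and sized by capillary electrophoresis. DMSO defines baseline.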

[13] = ATG_ERE_CIS: Attagene CIS-FACTORIAL HepG2 Assay for Estrogen Response Element (ERE) (AID 2282940); details: HepG2 ERE cis-reporter, Attagene RNA transcript; actives raise or lower the signal
In short: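 Cells used were human hepatoma HepG2, transfected with multiple reporter transcription units under cis-regulatory promoters. Reporter mRNA, read 24 h post-dosing via fluorescent RT-PCR products on capillary electrophoresis, was fitted bidirectionally relative to DMSO.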

[14] = ATG_Ets_CIS: Attagene CIS-FACTORIAL HepG2 Assay for human Erythroblast Transformation Specific (ETS) (AID 2282941); details: HepG2 ETS cis-reporter transcription, actives raise or lower the signal
In short: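 Cis-regulated reporter mRNA induction in HepG2 (transient transfection), 24 h exposure, RT-PCR plus capillary electrophoresis detection; DMSO serves as negative control and baseline.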

[15] = target: Hepatocyte nuclear factor 3-beta (Homo sapiens) (UniProt Q9Y261); experiment: ATG_FoxA2_CIS: Attagene CIS-FACTORIAL HepG2 Assay for human Forkhead box A2 (FOXA2) (AID 2282942); details: HepG2 cis-reporter transcription factor activity, 24 h; actives raise or lower the signal
In short: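 Measured: reporter mRNA induction or loss in HepG2 transiently carrying multiple cis-regulated reporter units, 24 h after dosing. Quantified by RT-PCR plus capillary electrophoresis, normalised to DMSO.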

[16] = ATG_FoxO_CIS: Attagene CIS-FACTORIAL HepG2 Assay for human Forkhead box O (FoxO) (AID 2282943); details: HepG2 Attagene cis-reporter, FoxO element, mRNA; actives raise or lower the signal
In short: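 24 h chemical exposure, HepG2 with transient cis-MRTU transfection. RNA extraction, oligo(dT) RT, reporter-specific PCR, primer-extension labelling, HpaI digestion, CE fragment analysis; bidirectional fit, DMSO baseline.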

[17] = ATG_GATA_CIS: Attagene CIS-FACTORIAL HepG2 Assay for human GATA Binding Protein (AID 2282944); details: HepG2 GATA cis-element reporter, Attagene multiplex mRNA; actives raise or lower the signal
In short: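 Endogenous transcription factor activity was captured through cis-promoter-driven reporters in transfected HepG2 cells. After 24 h exposure, reporter transcripts were quantified by RT-PCR with fluorescent capillary electrophoresis, and responses fitted both directions against DMSO.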

[18] = ATG_GLI_CIS: Attagene CIS-FACTORIAL HepG2 Assay for human Zinc Finger Protein GLI1 (AID 2282945); details: HepG2, Attagene cis-factorial reporter mRNA, GLI element; actives raise or lower the signal
In short: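 HepG2 cells transiently transfected with cis-promoter multiplexed reporter units report endogenous transcription factor activity. After 24 h chemical exposure, reporter mRNA was quantified by RT-PCR, 6-FAM labelling, HpaI digestion and capillary electrophoresis, with bidirectional fitting against DMSO.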

[19] = ATG_AP_1_CIS: Attagene CIS-FACTORIAL HepG2 Assay for human Activator Protein 1 (AP-1) (AID 2282931); details: HepG2 Attagene cis-factorial AP-1 reporter mRNA; actives raise or lower the signal
In short: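 Cis-regulated reporter units transiently expressed in HepG2 report endogenous transcription-factor activity. Signal: reporter mRNA at 24 h, via RT-PCR and fluorescent capillary electrophoresis. Endpoint derived by bidirectional fitting, DMSO as negative control.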

[20] = target: Retinoic acid receptor alpha (Homo sapiens) (UniProt P10276); experiment: ATG_DR5_RAR_CIS: Attagene CIS-FACTORIAL HepG2 Assay for human Retinoic Acid Receptor Alpha (RARE), DR5 submotif (AID 2282934); details: HepG2 Attagene cis-factorial RARE DR5 reporter, mRNA; actives raise or lower the signal
In short: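 Transfected HepG2 reporter cells are exposed to chemicals for 24 h. Then RNA is extracted and the DR5 element reporter transcript is measured by RT-PCR and capillary electrophoresis, with bidirectional curve fitting relative to DMSO.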

Chain of Hepatocyte nuclear factor 3-beta (Homo sapiens) (Q9Y261 whole entry, looked up): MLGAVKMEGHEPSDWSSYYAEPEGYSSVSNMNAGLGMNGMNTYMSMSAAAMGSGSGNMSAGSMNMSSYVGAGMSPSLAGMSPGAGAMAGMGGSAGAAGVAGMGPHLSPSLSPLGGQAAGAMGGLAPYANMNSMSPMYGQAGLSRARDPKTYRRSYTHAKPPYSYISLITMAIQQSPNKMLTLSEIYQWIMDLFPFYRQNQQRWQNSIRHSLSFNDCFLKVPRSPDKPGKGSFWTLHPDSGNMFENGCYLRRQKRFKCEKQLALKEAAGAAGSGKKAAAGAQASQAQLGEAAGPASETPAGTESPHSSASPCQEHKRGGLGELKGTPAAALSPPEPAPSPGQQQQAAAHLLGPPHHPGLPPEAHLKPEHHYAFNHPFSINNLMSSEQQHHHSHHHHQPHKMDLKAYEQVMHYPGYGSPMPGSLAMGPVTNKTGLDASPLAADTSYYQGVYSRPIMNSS
Chain of Aryl hydrocarbon receptor (Homo sapiens) (P35869 whole entry, looked up): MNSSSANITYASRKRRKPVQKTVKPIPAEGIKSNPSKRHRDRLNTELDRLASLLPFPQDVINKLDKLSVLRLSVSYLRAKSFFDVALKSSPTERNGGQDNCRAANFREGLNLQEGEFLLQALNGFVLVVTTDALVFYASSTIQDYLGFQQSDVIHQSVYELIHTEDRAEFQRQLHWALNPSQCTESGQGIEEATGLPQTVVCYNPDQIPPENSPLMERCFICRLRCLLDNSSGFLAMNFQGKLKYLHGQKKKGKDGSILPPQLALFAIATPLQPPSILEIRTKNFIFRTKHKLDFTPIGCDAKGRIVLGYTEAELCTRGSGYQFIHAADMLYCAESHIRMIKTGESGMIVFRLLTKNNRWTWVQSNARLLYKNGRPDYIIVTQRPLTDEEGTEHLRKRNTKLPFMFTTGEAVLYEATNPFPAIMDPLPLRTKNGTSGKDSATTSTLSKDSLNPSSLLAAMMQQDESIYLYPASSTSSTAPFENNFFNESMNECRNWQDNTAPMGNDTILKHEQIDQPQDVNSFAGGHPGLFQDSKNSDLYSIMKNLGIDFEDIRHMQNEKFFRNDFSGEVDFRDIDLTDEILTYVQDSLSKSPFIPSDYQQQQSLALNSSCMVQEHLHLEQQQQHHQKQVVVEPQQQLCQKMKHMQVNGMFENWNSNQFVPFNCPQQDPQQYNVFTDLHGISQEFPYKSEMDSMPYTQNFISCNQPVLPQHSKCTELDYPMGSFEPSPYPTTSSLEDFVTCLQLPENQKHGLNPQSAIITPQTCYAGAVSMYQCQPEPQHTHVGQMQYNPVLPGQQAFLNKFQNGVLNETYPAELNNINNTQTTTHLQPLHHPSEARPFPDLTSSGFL
Chain of Transcription factor E2F1 (Homo sapiens) (Q01094 whole entry, looked up): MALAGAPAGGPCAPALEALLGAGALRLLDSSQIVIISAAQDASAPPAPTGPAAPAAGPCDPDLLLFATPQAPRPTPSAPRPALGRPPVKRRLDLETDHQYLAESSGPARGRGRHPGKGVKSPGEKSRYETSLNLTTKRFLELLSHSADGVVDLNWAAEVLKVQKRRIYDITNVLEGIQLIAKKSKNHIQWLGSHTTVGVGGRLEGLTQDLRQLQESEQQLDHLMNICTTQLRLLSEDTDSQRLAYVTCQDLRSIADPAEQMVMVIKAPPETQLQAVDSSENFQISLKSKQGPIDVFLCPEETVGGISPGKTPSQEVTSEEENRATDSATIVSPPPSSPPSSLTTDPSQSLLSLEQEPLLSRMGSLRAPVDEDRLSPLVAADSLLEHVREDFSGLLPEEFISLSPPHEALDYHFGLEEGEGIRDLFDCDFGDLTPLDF
Chain of CCAAT/enhancer-binding protein beta (Homo sapiens) (P17676 whole entry, looked up, the tested form may be a part): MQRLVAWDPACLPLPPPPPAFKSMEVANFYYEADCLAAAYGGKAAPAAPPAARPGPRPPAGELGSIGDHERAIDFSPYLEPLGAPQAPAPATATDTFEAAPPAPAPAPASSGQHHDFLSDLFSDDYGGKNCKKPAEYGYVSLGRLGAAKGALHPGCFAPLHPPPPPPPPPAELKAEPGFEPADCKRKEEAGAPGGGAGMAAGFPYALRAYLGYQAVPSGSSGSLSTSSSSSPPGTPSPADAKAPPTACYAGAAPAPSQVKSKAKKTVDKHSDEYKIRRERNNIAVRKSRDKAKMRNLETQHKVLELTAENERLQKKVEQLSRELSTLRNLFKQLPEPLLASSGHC
Chain of Retinoic acid receptor alpha (Homo sapiens) (P10276 whole entry, looked up): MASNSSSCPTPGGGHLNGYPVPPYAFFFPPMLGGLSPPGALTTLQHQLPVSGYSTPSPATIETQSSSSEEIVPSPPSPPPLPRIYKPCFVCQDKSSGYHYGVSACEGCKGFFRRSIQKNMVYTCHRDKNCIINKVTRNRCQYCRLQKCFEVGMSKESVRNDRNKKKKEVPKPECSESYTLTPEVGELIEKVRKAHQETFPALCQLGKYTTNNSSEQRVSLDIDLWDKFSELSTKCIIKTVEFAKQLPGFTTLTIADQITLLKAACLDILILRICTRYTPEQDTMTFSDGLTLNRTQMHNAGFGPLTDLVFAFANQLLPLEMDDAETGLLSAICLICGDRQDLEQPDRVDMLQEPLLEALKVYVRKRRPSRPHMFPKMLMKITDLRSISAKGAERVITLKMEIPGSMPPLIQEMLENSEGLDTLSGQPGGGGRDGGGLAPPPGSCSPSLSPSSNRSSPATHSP

NCCCN1CCOCC1
outcome [1]: inactive
outcome [2]: inactive
outcome [3]: inactive
outcome [4]: inactive
outcome [5]: inactive
outcome [6]: inactive
outcome [7]: inactive
outcome [8]: inactive
outcome [9]: inactive
outcome [10]: inactive
outcome [11]: inactive
outcome [12]: inactive
outcome [13]: inactive
outcome [14]: inactive
outcome [15]: inactive
outcome [16]: inactive
outcome [17]: inactive
outcome [18]: inactive

COCCOCCOCCOCCOCCO
outcome [1]: inactive
outcome [2]: inactive
outcome [3]: inactive
outcome [4]: inactive
outcome [5]: inactive
outcome [6]: inactive
outcome [8]: inactive
outcome [9]: inactive
outcome [10]: inactive
outcome [11]: inactive
outcome [12]: inactive
outcome [15]: inactive
outcome [16]: inactive
outcome [17]: inactive
outcome [18]: inactive

CC1COc2ccccc2N1C(=O)C(Cl)Cl (stereo not given)
outcome [1]: inactive
outcome [2]: inactive
outcome [3]: inactive
outcome [4]: inactive
outcome [5]: inactive
outcome [6]: inactive
outcome [7]: inactive
outcome [8]: inactive
outcome [9]: inactive
outcome [10]: inactive
AC50 [11]: 41.1 µM (active)
outcome [12]: inactive
outcome [13]: inactive
outcome [14]: inactive
outcome [15]: inactive
AC50 [16]: 21 µM (active)
outcome [17]: inactive
outcome [18]: inactive

C=C[Si](OCC)(OCC)OCC
outcome [1]: inactive
outcome [2]: inactive
outcome [3]: inactive
outcome [4]: inactive
outcome [5]: inactive
outcome [19]: inactive
outcome [7]: inactive
outcome [8]: inactive
outcome [10]: inactive
outcome [11]: inactive
outcome [12]: inactive
outcome [14]: inactive
outcome [15]: inactive
outcome [16]: inactive
outcome [17]: inactive
outcome [18]: inactive

C#C[C@]1(O)CC[C@H]2[C@@H]3CCC4=Cc5oncc5C[C@]4(C)[C@H]3CC[C@@]21C
AC50 [1]: 41.2 µM (active)
outcome [2]: inactive
outcome [3]: inactive
AC50 [4]: 14.5 µM (active)
outcome [5]: inactive
outcome [6]: inactive
AC50 [8]: 33.4 µM (active)
AC50 [9]: 53.8 µM (active)
outcome [10]: inactive
AC50 [11]: 21.9 µM (active)
outcome [12]: inactive
AC50 [13]: 0.83 µM (active)
AC50 [14]: 26.1 µM (active)
outcome [15]: inactive
AC50 [16]: 60.4 µM (active)
AC50 [17]: 54.6 µM (active)
AC50 [18]: 60.9 µM (active)

C=C(C)C(=O)Nc1ccc(Cl)c(Cl)c1
outcome [1]: inactive
outcome [2]: inactive
outcome [3]: inactive
outcome [4]: inactive
AC50 [5]: 14.9 µM (active)
outcome [6]: inactive
AC50 [7]: 79.9 µM (active)
outcome [8]: inactive
outcome [9]: inactive
outcome [10]: inactive
AC50 [11]: 27.2 µM (active)
outcome [13]: inactive
outcome [14]: inactive
outcome [16]: inactive
outcome [17]: inactive
outcome [18]: inactive

Sc1nc(S)nc(S)n1
outcome [1]: inactive
outcome [2]: inactive
outcome [3]: inactive
outcome [4]: inactive
outcome [5]: inactive
outcome [19]: inactive
outcome [7]: inactive
outcome [8]: inactive
outcome [9]: inactive
outcome [10]: inactive
outcome [11]: inactive
outcome [12]: inactive
outcome [14]: inactive
outcome [15]: inactive
outcome [16]: inactive
outcome [17]: inactive
outcome [18]: inactive

CC(C)=CCC[C@](C)(O)[C@@H]1CC=C(C)CC1
outcome [1]: inactive
outcome [2]: inactive
AC50 [3]: 49.5 µM (active)
outcome [4]: inactive
outcome [5]: inactive
outcome [6]: inactive
outcome [7]: inactive
outcome [20]: inactive
outcome [8]: inactive
outcome [9]: inactive
outcome [10]: inactive
outcome [11]: inactive
outcome [12]: inactive
outcome [14]: inactive
outcome [15]: inactive
outcome [16]: inactive
outcome [17]: inactive
outcome [18]: inactive
